Reference: the supplement of paper PMC6555819

Columns and labels:
Assay in all cases: PBM binding z-score (relative to random genomic background probes); higher = stronger binding; sequences stand for … in GC…GCGATTGACAGCGTAGAATGAAGG
[1] = system: FXR:RXRa (NR concentration 270 nM, RXRa partner concentration 90 nM)
Method in brief: (§1)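 Probes were double-stranded and carried 34-nt variable regions with direct-repeat seeds, single-nucleotide variants, half-site ablations and random human genomic background sequences, printed on custom Agilent 4×180K protein-binding microarrays. Arrays were incubated 1 h with ligand-free nuclear receptor dimers in PBS pH 7.4, 2% milk, 0.02% Triton X-100, 1 mM DTT, 0.2 mg/mL BSA and 0.4 mg/ml salmon testes DNA. Antibodies against each partner (one per run) detected binding, and scanned fluorescence was regression-normalized. Binding z-scores use the random background probes as reference.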

[2] = system: LXRa:RXRa (NR concentration 270 nM, RXRa partner concentration 90 nM)
Method in brief: as §1

[3] = system: LXRa homodimer (NR concentration 270 nM)
Method in brief: as §1

[4] = system: LXRb:RXRa (NR concentration 270 nM, RXRa partner concentration 90 nM)
Method in brief: as §1

[5] = system: LXRb homodimer (NR concentration 270 nM)
Method in brief: as §1

[6] = system: PPARa:RXRa (NR concentration 270 nM, RXRa partner concentration 90 nM)
Method in brief: as §1

[7] = system: PPARg:RXRa (NR concentration 180 nM, RXRa partner concentration 90 nM)
Method in brief: as §1

[8] = system: PPARg:RXRa 270nM:90nM, anti-RXR (NR concentration 270 nM, RXRa partner concentration 90 nM)
Method in brief: as §1

[9] = system: PPARg:RXRa 30nM:10nM, anti-RXR (NR concentration 30 nM, RXRa partner concentration 10 nM)
Method in brief: as §1

[10] = system: PPARg:RXRa 90nM:30nM, anti-RXR (NR concentration 90 nM, RXRa partner concentration 30 nM)
Method in brief: as §1

[11] = system: PPARg:RXRa DBDmut IVT, anti-RXR (DBD mutation: RXRa K156A/R161A, NR concentration 270 nM, RXRa partner concentration 90 nM)
Method in brief: as §1

[12] = system: PPARg:RXRa IVT, anti-PPARg (NR concentration 270 nM, RXRa partner concentration 90 nM)
Method in brief: as §1

[13] = system: PPARg DBDmut:RXRa IVT, anti-PPARg (DBD mutation: PPARg1 K132A/R137A, NR concentration 270 nM, RXRa partner concentration 90 nM)
Method in brief: as §1

[14] = system: PPARg DBDmut IVT, anti-PPARg (DBD mutation: PPARg1 K132A/R137A, NR concentration 270 nM)
Method in brief: as §1

[15] = system: PPARg homodimer (NR concentration 180 nM)
Method in brief: as §1

[16] = system: PXR:RXRa (NR concentration 270 nM, RXRa partner concentration 90 nM)
Method in brief: as §1

[17] = system: PXR homodimer (NR concentration 270 nM)
Method in brief: as §1

[18] = system: RARa:RXR (NR concentration 270 nM, RXRa partner concentration 90 nM)
Method in brief: as §1

[19] = system: RARa homodimer (NR concentration 270 nM)
Method in brief: as §1

[20] = system: RARb:RXRa (NR concentration 270 nM, RXRa partner concentration 90 nM)
Method in brief: as §1

Sequence	PBM binding z-score [1]	PBM binding z-score [2]	PBM binding z-score [3]	PBM binding z-score [4]	PBM binding z-score [5]	PBM binding z-score [6]	PBM binding z-score [7]	PBM binding z-score [8]	PBM binding z-score [9]	PBM binding z-score [10]	PBM binding z-score [11]	PBM binding z-score [12]	PBM binding z-score [13]	PBM binding z-score [14]	PBM binding z-score [15]	PBM binding z-score [16]	PBM binding z-score [17]	PBM binding z-score [18]	PBM binding z-score [19]	PBM binding z-score [20]
GCCGACAGGTGAAACGCAGGTAACTCAGGGTGGC	-0.479	0.0317	-0.662	-0.204	-1.11	0.797	0.421	-0.333	-0.664	-0.468	0.757	0.528	-0.976	-1.57	-0.704	-0.343	-0.71	0.331	-1.11	0.705
ATCTCTAGGTAACAAGTTCAGTTAAAGAGAGGAC	0.755	0.963	0.655	0.642	0.936	1.62	1.48	2.05	0.996	1.57	2.97	2.91	1.33	1.39	1.31	1.79	1.75	0.869	1.39	1.71
GCGCCTGGGGCAAAGCAGGTTACCATAAGGTTGG	0.19	-0.148	-0.679	-0.341	-1.26	0.474	0.0826	-0.405	-0.693	-0.771	0.355	-0.0318	-1.1	-1.44	-0.5	0.277	-0.671	0.359	-0.592	1.02
TCTATTAGTTGAAGGGCAATCGACGAGTCCGTTT	0.797	0.889	0.341	0.908	0.176	0.795	0.0366	1.98	3.75	2.67	2.4	0.352	-0.193	-0.223	0.916	0.833	0.904	0.162	0.81	1.24
TTACCAAGGTGAAAGGTCGTGGATGCACGCCTTG	3.68	3.62	-0.0355	3.01	-0.715	5.66	9.46	8.31	7.31	8.54	3.06	5.11	0.851	-0.117	2.21	4.12	0.543	6.44	0.268	3.33
TTAATGAGGTTAAAGATCAGGGAACGTGGCGTCG	3.44	3.14	0.612	2.28	0.716	5.01	6.53	7.02	6.34	7.88	4.2	4.61	2.12	1.16	1.89	2.4	0.342	3.61	1.1	2.33
TATACAGGGTGAAAGGCCAGAGTACGAATGTCGA	0.996	0.959	-0.157	1.08	0.982	3.14	5.05	5.48	4.23	5.46	1.07	3.51	1.71	0.732	1.24	0.643	0.178	1.31	0.323	1.68
AGAATGAGGTTATACGTAGATCAGGGCAGAAAGT	2.33	1.89	0.241	1.77	-0.0553	3.17	1.83	2.15	0.79	1.41	4.01	2.15	0.485	0.402	0.774	1.45	1.34	1.82	0.705	1.51
AGAATGAGGTTATGATCAGGGAAACAGAATACAT	1.66	1.52	-0.0293	1.41	-0.275	2.83	1.86	1.65	1.17	1.03	1.69	2.07	1.68	0.713	0.605	1.02	0.186	1.6	0.566	1.42
CTAGAAAGGTCGGTTGAGGTGAGTATACGGATAA	3.11	1.64	-0.0561	1.64	-0.0428	2.6	0.509	1.1	0.117	0.585	0.237	1.18	0.0511	0.00122	1.34	3.37	0.245	2.6	0.889	3.03
CGTCCAAGGTCAGCAGATCAGTGAAAGCGACGTG	5.09	3.1	-0.179	2.21	-0.172	3.95	2.5	2.9	0.511	1.51	2.68	2.66	0.547	-0.498	2.2	2.49	0.4	3.08	0.548	5.02
GGAACGAGGGCAAGTTGGTAGCAGAGTTTGATGG	0.88	0.565	-0.29	0.202	-0.428	1.58	0.752	0.875	-0.334	0.0314	3.6	2.34	-0.479	-0.423	0.722	0.696	0.853	0.662	-0.182	2.79
CCTATTAGTAGACCATAAGGGCAACCGAAGCTCG	0.44	0.377	0.422	0.468	0.364	0.752	0.777	1.21	0.45	0.915	1.88	1.11	0.0545	0.0708	1.4	0.71	0.501	0.768	1.33	1.25
CCTAGCAGGCCAATATGGGTCACTCAAGGCTTGA	0.719	2.76	-0.00824	1.41	-0.863	3.05	1.57	1.86	0.00421	1.15	3.27	4.11	-0.447	-0.637	0.511	1.14	-0.649	1.65	-0.474	1.44
TCTATTATTTGAAGGGCAACCGACGAGTCCGTTT	1.12	1.55	1.32	1.35	0.721	1.29	0.336	2.22	4.08	3.41	2.78	0.734	0.771	1.44	2.12	1.23	1.48	0.961	3.23	1.56
AGAATGTGGTTACCAAAGATCAGGGAAACGCTTG	-0.517	0.7	-0.272	-0.139	-0.442	-0.0504	0.469	0.425	0.333	0.271	0.0362	0.248	0.393	0.266	0.264	-0.353	-0.342	-0.178	-0.0425	-0.0731
TCGAGTAGGTTACCAATGGGGCCTTCAGCTTTCT	-0.184	0.128	-0.933	-0.0136	-1.01	0.918	-0.264	0.957	0.922	0.958	3.36	2.22	-0.652	-1.23	-0.653	-0.289	-1.01	0.0831	-1.27	0.653
AAATGTAGGTTACATCCGGGTCATTCAGGCTATG	2.37	4.34	1.56	2.86	0.424	4.62	6.92	5.78	2.95	5.22	8.29	8.08	3.52	2.02	2.68	3.79	2.33	3.75	1.1	2.28
ATCTCTAGGTAACAAGTTCATTGAAAGAGAGGAC	1.22	1.89	1.5	1.8	1.27	2.75	2.82	3.03	1.55	2.63	3.39	3.28	1.38	1.78	1.57	3.71	5.1	2.06	1.52	1.89
CTACCAAGGTGAAGAAGGTCGTTGATTACTATTC	0.613	0.547	0.132	1.33	-0.664	1.95	0.281	0.572	-0.116	0.36	1.68	1.84	0.127	-0.276	0.69	1.53	0.655	1.48	0.317	1.74
TCTTGTAGATCAACAGGTTAAGAAAGCTGGCCAA	0.41	0.634	-0.164	0.757	-0.124	1.33	0.000535	1.83	2.88	2.37	1.96	0.82	0.047	0.206	0.081	0.51	0.0471	0.981	-0.173	0.375
TCTTGTAGATCAATCAGGTTAAGAAAGCCTGAGT	0.77	0.362	0.00408	0.532	0.279	0.703	-0.495	1.31	2.82	2.3	1.98	0.808	1.29	0.885	-0.302	0.413	-0.0985	0.669	-0.252	0.281
AGAACGAGGACACGCTGAGTTGATAGCAGAGTAG	0.477	-0.638	-0.296	-0.945	-0.622	-0.44	0.748	-0.466	0.251	-0.327	1.51	1.16	-0.315	0.431	0.209	-0.361	0.196	-0.397	-0.0719	1.4
ACAGACAGCTGAGTGAAGGTAACTCAGCTGGACG	-0.287	-0.122	-0.822	-0.496	-0.626	-0.464	0.214	-0.699	-0.617	-0.561	-0.835	-0.364	-0.856	-0.718	-1.12	-0.593	-0.603	-0.513	-0.693	-0.274
CCTAGCAGGCCGATCTGGGTCACTCAAGGCTTGA	0.827	0.587	-0.575	0.613	-0.973	2.6	1.46	1.5	-0.37	0.546	2.8	4.02	-0.802	-1.18	0.337	0.634	-0.34	1.27	-0.893	1.06
TCTTGTAGATCAATAGAGGTTAGGAAAGTGCGCT	1.24	1.49	0.276	0.914	0.11	1.62	0.163	2.04	3.13	2.57	2	0.75	0.694	0.358	0.823	2.06	0.156	1.41	0.518	0.535
CGTCCAAGGTCAGCAGTTCAGTGAAAGCGACGTG	5.17	3.5	0.594	2.73	-0.167	4.42	2.78	3.37	0.482	1.82	2.51	2.84	0.0799	0.847	1.67	3.52	1.29	3.96	0.38	5.29
TCAATGAGGTTATAAGATCAGGGAACGTTGCAAA	1.62	1.48	-0.0675	1.39	-0.169	2.7	1.07	2.15	2.81	2.66	2.23	0.886	-0.23	0.398	0.29	0.939	-0.134	1.47	0.789	1.31
